One may read the inhibition as the relative decrease from the control value, in per cent.

Hit rate of the full screen: of about 290,000 compounds, about 370 (0.13%) were called active. Shown is part of a subset that was picked to be rich in actives. Results with a measured potency or affinity are listed apart. Values without a mark were called inactive.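 How the source made its calls: active means spots per cell inhibited over 60%, with over 100 cells counted and total cytoplasm intensity under 500,000; inconclusive means wells with under 100 cells, flagged as likely toxic; inactive means the rest.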

Sequence of G-protein coupled receptor 55 (Homo sapiens) (Q9Y2T6 whole entry, looked up): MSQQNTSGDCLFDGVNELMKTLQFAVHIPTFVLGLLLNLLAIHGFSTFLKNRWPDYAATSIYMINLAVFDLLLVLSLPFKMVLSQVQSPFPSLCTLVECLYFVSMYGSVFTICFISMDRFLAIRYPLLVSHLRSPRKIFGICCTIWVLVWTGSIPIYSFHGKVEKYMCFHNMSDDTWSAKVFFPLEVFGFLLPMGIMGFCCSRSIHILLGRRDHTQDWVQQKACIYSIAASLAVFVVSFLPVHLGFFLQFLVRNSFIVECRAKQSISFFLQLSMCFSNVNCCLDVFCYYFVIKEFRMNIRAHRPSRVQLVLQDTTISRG

This experiment addresses G-protein coupled receptor 55 (Homo sapiens) (UniProt Q9Y2T6). In words: inhibition of LPI-stimulated GPR55 beta-arrestin translocation – imaging, U2OS, beta-arrestin-GFP, LPI agonist, primary screen (AID 2013).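 Further: U2OS cells stably carrying GPR55 and arrestin-GFP stimulated by 5 µM LPI near EC80; imaged beta-arrestin-GFP aggregate spots per cell after agonist stimulation.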 The note with it: LPI antagonism, at 10 µM, stronger effect = higher value.
For the molecule `COc1ccc(OC)c(-c2csc(N(CC3CCCO3)C(=O)C3CCCCC3)n2)c1` (stereo unspecified), the inhibition is 82.9% (active).
The same measure for `Cc1cc2c(cc1S(=O)(=O)Nc1cccc(F)c1)n(C)c(=O)c(=O)n2C`: -13.1%; for `C/C(=N/NC(=O)CNC(=O)c1cccnc1)c1cccc([N+](=O)[O-])c1`: -4.3%.
For `CC(C)CCNC(=O)C1CC(=O)N(CCc2ccccc2)C1` (stereo unspecified), the inhibition is 3.2%.
Turning to `COc1cccc(NC(=O)COC(=O)CC(NC(N)=O)c2ccc(Cl)cc2)c1` (stereo unspecified), the inhibition is -13.8%.
The same measure for `CCCN1C(=O)/C(=C/C=C2\N(CC)c3ccccc3C2(C)C)SC1=S`: -9%; for `Clc1ccccc1OCCCn1ccnc1`: -2.4%.
Consider `N=c1n(CC(=O)c2ccc([N+](=O)[O-])cc2)c2ccccc2n1Cc1ccccc1`, for which the inhibition was 64.5% (active).
The same measure for `COc1ccc(C2c3sc(=O)[nH]c3SC3C4CCC(C4)C23)cc1` (stereo unspecified): 39.7%; for `COc1ccccc1NC(=S)NC(NC(=O)c1ccco1)C(Cl)(Cl)Cl` (stereo unspecified): 3.2%; for `COc1ccc(OC)c(-c2csc(NC(=O)c3ccc(OCC4CCCO4)cc3)n2)c1` (stereo unspecified): -3%.
The same measure for `O=C(CSc1nc2ccccc2o1)Nc1ccccc1N1CCOCC1`: -2.4%.
As to `COc1cc(NS(=O)(=O)c2ccc(Nc3nc(-c4ccccn4)cs3)cc2)nc(OC)n1`, the inhibition was 2.2%.
Under `Cc1ncsc1CCOC(=O)c1ccc(N2CCOCC2)c([N+](=O)[O-])c1` stands -11%; under `CN(CC(=O)NCc1ccccc1F)S(=O)(=O)c1ccc(Cl)cc1`, 3.3%; under `COc1cccc(C2CC(c3cccc(NS(C)(=O)=O)c3)=NN2C(=O)c2ccccc2)c1OC` (stereo unspecified), 10.9%.
Under `N=C1C(c2nc(-c3ccc(Cl)cc3)cs2)=C(O)CN1CCCN1CCOCC1` stands 14.9%; under `CCN(CC)c1ncnc2scc(C3COc4ccccc4O3)c12` (stereo unspecified), 31%.
The same measure for `CC(=O)c1ccc(NC(=O)COc2ccccc2C(=O)Nc2ccc(C)cn2)cc1`: 10%.
For `O=C(O)c1cc(NS(=O)(=O)c2ccc(N3CCCCC3)c([N+](=O)[O-])c2)cc(C(=O)O)c1`, the inhibition was 5%.
On to `N=c1n(CC(=O)c2cccc([N+](=O)[O-])c2)c2ccccc2n1Cc1ccccc1`, for which the inhibition is 28.3%.
`C[C@H](NC(=O)c1nc[nH]c1C(=O)NCc1ccc(CNC(=O)OC(C)(C)C)cc1)C(=O)OC(C)(C)C`: the inhibition is 18.1%.
`O=C(OCn1ncc(Cl)c(Cl)c1=O)c1ccc(F)cc1`: the inhibition is 1.3%.
The same measure for `Cc1cccn2c(=O)c3cc(C(=O)NCc4ccco4)c(=N)n(C4CCCCC4)c3nc12`: 50%; for `CCN1CCN(C(c2cccc(OC)c2OC)c2nnnn2Cc2ccco2)CC1` (stereo unspecified): -6.5%; for `COc1ccc(/C(C)=N\Nc2nc(-c3ccccc3)cc(=O)[nH]2)cc1`: 12.1%.
